# Results filed as inconclusive are left out. Calls of active or inactive are those of the source. Calls come from the whole dose curve; as a rule, active = well fitted inhibition curve with a large enough effect in the repeat runs; inconclusive = weak or mixed curves; inactive = no such curve, though single readings can be large or run the other way.
# Biological target: Cytochrome P450 2C9 (Homo sapiens) (UniProt P11712)
# Assay: Cytochrome P450 family 2 subfamily C member 9 (CYP2C9) small molecule antagonists: luciferase biochemical (cell-free) qHTS assay (AID 1645842); note: nearly all actives have a fitted effect of over 55% in size
# Conditions: P450-Glo CYP2C9 enzyme assay, luciferin luminescence; series mostly up to 57.4 µM
# Method in brief: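 Luminescence, after 20 min with luciferin detection reagent, reflected CYP2C9 turnover during a 1 h NADPH-driven reaction at 37C. Enzyme-substrate mix contained 0.4% bovine serum albumin and was preincubated with compound 10 min at room temperature.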
# Potency is the fitted concentration of half-maximal effect.
# Cytochrome P450 2C9 (Homo sapiens), sequence (P11712 whole entry, looked up): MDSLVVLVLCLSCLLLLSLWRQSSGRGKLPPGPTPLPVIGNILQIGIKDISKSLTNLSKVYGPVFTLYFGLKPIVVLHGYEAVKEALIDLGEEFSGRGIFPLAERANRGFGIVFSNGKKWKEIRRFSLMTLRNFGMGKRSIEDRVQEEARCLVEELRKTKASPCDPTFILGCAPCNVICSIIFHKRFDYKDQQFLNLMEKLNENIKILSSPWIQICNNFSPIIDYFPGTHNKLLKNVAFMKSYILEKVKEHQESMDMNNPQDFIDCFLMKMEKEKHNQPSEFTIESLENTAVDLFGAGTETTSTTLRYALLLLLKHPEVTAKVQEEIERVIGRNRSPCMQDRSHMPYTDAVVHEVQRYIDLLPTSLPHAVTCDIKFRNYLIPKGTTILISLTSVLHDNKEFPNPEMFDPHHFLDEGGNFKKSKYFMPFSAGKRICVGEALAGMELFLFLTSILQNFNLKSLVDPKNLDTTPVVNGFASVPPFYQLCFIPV
row,Structure (SMILES),Potency
1,CCCCCCCCCC(=O)O,inactive
2,CNCc1cc(-c2ccccc2F)n(S(=O)(=O)c2cccnc2)c1,inactive
3,O=S(=O)(c1ccc(Cl)cc1)N1CCN(c2ccnc3cc(Cl)ccc23)CC1,2.39 µM (active)
4,O=C(NCc1ccccc1-c1ccccc1C(=O)NCCc1ccccn1)OCc1ccccc1,2.68 µM (active)
5,CCc1cc2c(cc1CC)CC(NCC(O)c1ccc(O)c3[nH]c(=O)ccc13)C2 (centres undefined),inactive
6,Fc1ccc(-c2nc(-c3c(F)cccc3F)[nH]c2-c2ccncc2)cc1,inactive
7,CN(C)c1ccnc2sc3c(=O)n(N4CCCCCC4)cnc3c12,7.56 µM (active)
8,COc1ccc(CN2CCN(C(=O)CCNC(=O)c3ccc(C(C)(C)C)cc3)CC2)cc1,8.49 µM (active)
9,O=C1COc2nccc(-c3ccccc3F)c2CN1Cc1cc(C(F)(F)F)cc(C(F)(F)F)c1,21.3 µM (active)
10,CN(C)CCOc1cc(NS(=O)(=O)c2c(Cl)cc(C(F)(F)F)cc2Cl)ccc1Cl,8.49 µM (active)
11,O=C(OCCO)c1ccccc1O,inactive
12,O=P(O)(O)OC(CO)CO,inactive
13,CCC(C)c1ccc(NC(=O)Cn2cnc3c2c(=O)n(C)c(=O)n3C)cc1 (centres undefined),12 µM (active)
14,CC(C)(C)OC(=O)c1ncn2c1C(C)(C)Nc1ccccc1-2,10.7 µM (active)
15,Cc1cc(-c2nc(-c3ccc(OC(F)(F)F)cc3)no2)nn1Cc1ccnc(N2CCN(C3CC3)CC2)c1,6.01 µM (active)
16,Cc1nnc(-c2ccc(-c3ccc(C(=O)Nc4ccc(O)c(N5CCN(C)CC5)c4)cc3)c(C)c2)o1,inactive
17,Cn1ncc(Cl)c1-c1cc(C(=O)N[C@H](CN)Cc2cccc(F)c2)sc1Cl,9.52 µM (active)
18,Cc1noc(-c2ccc(-c3ccc(CC(=O)O)cc3)cc2)c1NC(=O)O[C@H](C)c1ccccc1Cl,3.01 µM (active)
19,Nc1ncnc2c1c(-c1ccc(Cl)cc1)nn2-c1cccc(-c2cnnn2Cc2cccc(-c3ccccc3)c2)c1,0.536 µM (active)
20,COC(=O)c1sccc1S(=O)(=O)Nc1ccc(Nc2ccccc2)cc1OC,2.39 µM (active)

row,Structure (SMILES),Potency
1,O=C(Nc1ccc(N2C(=O)[C@@H]3[C@H](C2=O)[C@@H]2C=C[C@H]3C2)c(Cl)c1)c1ccccn1,12 µM (active)
2,O=c1cc(N2CCOCC2)nc2c3ccccc3ccn12,15.1 µM (active)
3,CCCn1cc2c(nc(NC(=O)Nc3ccc(OC)cc3)n3nc(-c4ccco4)nc23)n1,6.01 µM (active)
4,C[C@@H](O[C@H]1OCCN(Cc2nn(P(=O)(O)O)c(=O)[nH]2)[C@H]1c1ccc(F)cc1)c1cc(C(F)(F)F)cc(C(F)(F)F)c1,13.1 µM (active)
5,COc1cc(-c2nc(N[C@H](CO)Cc3ccccc3)ccc2C(=O)NCCOc2ccccc2)cc(OC)c1OC,1.51 µM (active)
6,COc1ccc(S(=O)(=O)Nc2c(C)cc(C)cc2C)cc1,2.39 µM (active)
7,O=C(NCCN1CCN(c2cccc3ccc(O)cc23)CC1)c1ccc(F)cc1,0.601 µM (active)
8,C=Cc1ccccc1,inactive
9,Cc1ccnn1-c1ccc(C(=O)N2CCN(S(=O)(=O)c3ccc(Cl)c(C(F)(F)F)c3)CC2)cc1,6.74 µM (active)
10,Fc1ccc(N2CCN(CCC3OCCc4ccccc43)CC2)cc1 (centres undefined),inactive
11,Cc1ccc(C)c(NC(=O)[C@@H]2CCCN2S(=O)(=O)c2cccc3cccnc23)c1,6.74 µM (active)
12,N#Cc1ccc(COc2ccc(-c3cccc4nc(NC(=O)C5CC5)nn34)cc2)cn1,10.7 µM (active)
13,CCCCc1ccc(NS(=O)(=O)c2ccc(F)cc2)cc1,1.69 µM (active)
14,Nc1nc2c(s1)CCN(Cc1ccc(Cl)cc1)CC2,15.1 µM (active)
15,O=C(Nc1ccc(N(Cc2ccsc2)C(=O)Cn2nnc3ccccc32)cc1)C1CC1,1.51 µM (active)
16,O=c1[nH]c2cccc(N3CCN(Cc4ccc(-c5ccccc5)cc4)CC3)c2o1,5.35 µM (active)
17,Cc1ccc(S(=O)(=O)N2CCC[C@H]2c2ccc(F)cc2)cc1,inactive
18,O=C(OC1CN2CCC1CC2)N1CCc2ccccc2C1c1ccccc1 (centres undefined),inactive
19,CCNC1(C(N)=O)CCN(c2ncnc3c2nc(-c2ccccc2Cl)n3-c2ccc(Cl)cc2)CC1,2.13 µM (active)
